Data: PMC6664820, “Novel natural and synthetic inhibitors of solute carriers SGLT1 and SGLT2” (Pharmacology Research & Perspectives, 2019)
Hit rate of the full screen: of about 1,900 compounds, about 40 (2%) showed an effect of 50% or more. Shown is part of a subset that was picked to be rich in strong results.

These molecules were tested against human SGLT1 (hSGLT1) (human, UniProt P13866) (assay: primary screen, percent of control activity; higher = less effect of the substance). Details: 50 µM.
Set-up: single well
Description: Two days before the assay, CHO‐wild type and CHO‐hSGLT1 cells were seeded in maintenance medium at 25 000 cells/well in clear‐bottom black 96‐well cell culture plates. Before the assay, cells were washed 3 times with 150 μL/well D‐glucose free DMEM with 0.3% (w/v) BSA. Library compounds at 50 μmol/L (singlicate) prepared in D‐glucose free DMEM with 160 μmol/L 1‐NBD‐glucose and 0.3% (w/v) BSA and negative controls (triplicate) were added at 100 μL/well and placed in a humidified incubator at 37°C with 5% CO2 for 90 minutes. Next, cells were washed 3 times with DMEM with 0.3% (w/v) BSA (150 μL/well). Care was taken to remove all medium after the last wash. Finally, 1‐NBD‐glucose was extracted from the cells by adding 10 μL/well isopropanol and orbital shaking for 5 minutes at 600 rpm, followed by incubation in the dark for 30 minutes. Fluorescence was measured on a Tecan Infinite M200 Microplate Reader (Tecan, Männedorf, Switzerland) with excitation at 445 nm and emission at 525 nm. The amount of 1‐NBD‐glucose taken up by the CHO‐wild type or CHO‐hSGLT1 cells in the presence or absence of test compounds was interpolated from 1‐NBD‐glucose calibration standards. The background uptake by CHO‐wild type was subtracted from the uptake by CHO‐hSGLT1. Background corrected uptake with test compound was expressed as a percentage of corrected uptake without test compound.

Chain of human SGLT1 (hSGLT1) (P13866 whole entry, looked up): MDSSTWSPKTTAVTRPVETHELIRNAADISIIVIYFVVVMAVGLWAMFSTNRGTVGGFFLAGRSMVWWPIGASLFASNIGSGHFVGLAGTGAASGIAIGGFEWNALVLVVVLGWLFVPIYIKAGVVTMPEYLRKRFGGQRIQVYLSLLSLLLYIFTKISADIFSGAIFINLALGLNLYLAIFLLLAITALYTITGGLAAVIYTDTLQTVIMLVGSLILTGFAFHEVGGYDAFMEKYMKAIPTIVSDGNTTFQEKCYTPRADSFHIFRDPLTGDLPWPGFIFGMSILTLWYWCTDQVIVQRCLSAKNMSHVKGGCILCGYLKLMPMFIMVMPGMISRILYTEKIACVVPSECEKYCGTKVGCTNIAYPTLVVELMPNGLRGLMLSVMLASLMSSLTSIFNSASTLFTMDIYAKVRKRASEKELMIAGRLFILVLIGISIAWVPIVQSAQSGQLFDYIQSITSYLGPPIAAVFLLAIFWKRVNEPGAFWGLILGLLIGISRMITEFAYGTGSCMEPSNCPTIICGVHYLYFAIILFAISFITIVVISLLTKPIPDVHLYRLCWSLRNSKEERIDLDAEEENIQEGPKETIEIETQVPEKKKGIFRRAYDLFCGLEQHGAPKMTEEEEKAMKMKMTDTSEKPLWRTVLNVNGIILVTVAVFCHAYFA

Compound	NORMALIZED SGLT1 ACTIVITY (%)
COc1ccc(C(=O)c2ccccc2)c(O)c1	26
CC(=O)Oc1ccccc1C(=O)O	112
ClC1=C(Cl)C2(Cl)C3C(Cl)C=CC3C1(Cl)C2(Cl)Cl (centres unmarked)	57
O=C(O)COc1ccc(Cl)cc1Cl	196
COc1ccc2c(c1)OC/C(=C/c1ccc(O)c(O)c1)C2=O	249
O=C(/C=C/C=C/c1ccc2c(c1)OCO2)N1CCCCC1	87
O=[N+]([O-])O[C@H]1CO[C@H]2[C@@H]1OC[C@H]2O[N+](=O)[O-]	100
C#CCCCCCCCCCCCC(O)CC(O)COC(C)=O.C=CCCCCCCCCCCCC(O)CC(O)COC(C)=O (centres unmarked)	197
O=C(O)c1cc2cc(Cl)ccc2[nH]1	238
Nc1ccc(S(=O)(=O)NC(=O)c2ccccc2)cc1	100
CCOP(=S)(OCC)SCn1c(=O)oc2cc(Cl)ccc21	57
CCCc1nc2c(C)cc(-c3nc4ccccc4n3C)cc2n1Cc1ccc(-c2ccccc2C(=O)O)cc1	171
CC(=O)O[C@@H]1c2c(ccc3ccc(=O)oc23)OC(C)(C)[C@@H]1OC(=O)CC(C)C	51
Oc1ccc(Cl)c2cccnc12	208
N.N.[Cl][Pt][Cl]	90
CSc1ccc2c(c1)C(N1CCN(C)CC1)Cc1ccccc1S2.O=C(O)/C=C\C(=O)O (centres unmarked)	115
CC(=O)/C(=C\c1ccccc1)CC(=O)O	142
Cn1c(=O)c2c(ncn2CCCl)n(C)c1=O	183
N#Cc1c(Cl)c(Cl)c(Cl)c(C#N)c1Cl	76
CC(COc1ccccc1)N(CCCl)Cc1ccccc1.Cl (centres unmarked)	35
CCCCCCCCCCCCC[N+](C)(C)Cc1ccccc1.[Cl-]	40
CCC[C@@H]1CCCCN1	85
CC(CN1c2ccccc2Sc2ccccc21)N(C)C.Cl (centres unmarked)	87
CC1(C)C(=O)C=C[C@@]2(C)C1C[C@@H](O)[C@]1(C)C2CC[C@@]2(C)[C@H](c3ccoc3)OC(=O)[C@H]3O[C@]321 (some centres unmarked)	103
CCN(CC)CC(=O)Nc1c(C)cccc1C.Cl	72

Compound	NORMALIZED SGLT1 ACTIVITY (%)
O=C1C=CC(=C(c2ccc(O)cc2)c2ccc(O)cc2)C=C1	78
COc1c2ccoc2cc2oc(C)cc(=O)c12	165
O=C(CCCN1CCN(c2ccccn2)CC1)c1ccc(F)cc1	111
CN1CCCN=C1COC(=O)C(O)(c1ccccc1)C1CCCCC1.Cl (centres unmarked)	43
CC(CN(C)C)CN1c2ccccc2CCc2ccccc21.O=C(O)/C=C\C(=O)O (centres unmarked)	51
CN(C)CCCN1c2ccccc2Sc2ccc(Cl)cc21	60
Oc1c(Cl)cc(Cl)c2cccnc12	48
CC(=O)O[C@@](C)(CCC=C(C)C)C1CC=C(C)CC1 (some centres unmarked)	112
COc1cc2c(cc1OC)C1C(=O)c3c(O)cc4c(c3OC1CO2)C=CC(C)(C)O4 (centres unmarked)	283
CCCCC[C@H]1C(=O)O[C@H](C)[C@H](NC(=O)c2cccc(NC=O)c2O)C(=O)O[C@@H](C)[C@@H]1OC(=O)CC(C)C	220
COc1cc2ccc(=O)oc2c(O)c1O	142
O=C(O)c1cn(C2CC2)c2cc(N3CCNCC3)c(F)cc2c1=O	76
Oc1c(Cl)cc(Cl)c(Cl)c1Cc1c(O)c(Cl)cc(Cl)c1Cl	-43
COc1ccc(C(=O)CC(=O)O)c2c1C=CC(C)(C)O2	115
COC(=O)[C@H]1[C@H]2C[C@H]3c4[nH]c5cc(OC)ccc5c4CCN3C[C@H]2C[C@@H](OC(=O)c2cc(OC)c(OC)c(OC)c2)[C@@H]1OC	345
O=[N+]([O-])c1ccc(O)c([N+](=O)[O-])c1	145
COC(=O)[C@]1(C)CCC[C@]2(C)c3ccc(C(C)C)cc3C(=O)CC12 (some centres unmarked)	89
CCCCC1C(=O)N(c2ccccc2)N(c2ccc(O)cc2)C1=O (centres unmarked)	109
Cl.Clc1ccc(C(OCCN2CCCCC2)c2ccccc2)cc1 (centres unmarked)	37
Cc1ccc(O)c(C(CCN(C(C)C)C(C)C)c2ccccc2)c1.O=C(O)C(O)C(O)C(=O)O (centres unmarked)	78
CC(=O)OCC(=O)[C@H]1CC[C@H]2[C@@H]3CCC4=CC(=O)CC[C@]4(C)[C@H]3CC[C@]12C	114
CN(C)C(=O)Oc1ccc[n+](C)c1.[Br-]	105
Cl.Cl.O=C(O)COCCN1CCN(C(c2ccccc2)c2ccc(Cl)cc2)CC1 (centres unmarked)	141
C[n+]1c2cc(N)ccc2cc2ccc(N)cc21.[Cl-]	169
CCCCCCCCCCCCCCCC[N+](C)(C)C.[Br-]	19
